We go through 40 molecules from PubChem BioAssay (EPA / NIEHS).

Each structure is given as a SMILES string. Inconclusive results are not listed. Active and inactive are the calls of the source. The calls were made as follows: active = hit-call score of the fitted dose curve at least 0.9, where 1 is the maximum; inconclusive = response in the unintended direction; inactive = score below 0.9.

Read-out in the assay: ABC Transporter (ABCB1), ABCB1 (gene 5243)
Nature of the assay: CLD_ABCB1_24hr: CellzDirect (CLD) Gene Expression Assay for ABC Transporter (ABCB1) at 24 hours (AID 2283684).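 As to AC50: potency for increase in ABCB1 mRNA relative to DMSO vehicle.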 How it is done: CLD_24hr is a cell-based, multiplexed-readout assay that uses hepatocyte, a human liver primary cell, with measurements taken at 24 hours after chemical dosing in a 96-well plate.CLD_ABCB1_24hr is one of 16 assay component(s) measured or calculated from the CLD_24hr assay. It is designed to make measurements of mRNA induction, a form of inducible reporter, as detected with chemiluminescence signals by Quantitative Nuclease Protection Assay (qNPA) technology.Data from the assay component CLD_ABCB1_24hr was analyzed at the endpoint, CLD_ABCB1_24hr, in the positive analysis fitting direction relative to DMSO as the negative control and baseline of activity. Using a type of inducible reporter, gain-of-signal activity can be used to understand changes in the reporter gene as they relate to the gene ABCB1. Furthermore, this assay endpoint can be referred to as a primary readout. To generalize the intended target to other relatable targets, this assay endpoint is annotated to the transporter intended target family, where subfamily is ABC transporter.
Human hepatocyte cultures were treated daily for two consecutive days with fresh dosing solutions containing appropriate concentrations of the 320 ToxCast chemicals (chemical identities were blinded to CellzDirect and other ToxCast collaborators), vehicle control (0.2% DMSO), and positive control inducers as summarized in Table 1. Due to the large number of treatment groups and chemicals examined, the ToxCast chemicals were divided into two groups (spanning two independent cultures of hepatocytes from separate donor preparations (Hu778: ToxCast plates 1 and 2; Hu776: ToxCast plates 3 and 4). Each preparation of human hepatocyte cultures was treated with respective vehicle control, medium only control, set of six positive controls/reference chemicals for the five hepatic receptor pathways, and a subset of eight of the ToxCast chemicals (indoxacarb, pyrithiobac-sodium, norflurazon, cyhalofop-butyl, methomyl, thiram, acetochlor, and propiconazole). These replicate data, coupled with internal replicates designed within the blinded ToxCast chemical library, provided additional data to evaluate interindividual differences between hepatocyte preparations and their potential impact on chemical profiles.Cell morphology and integrity were evaluated using phase-contrast microscopy as an indicator of hepatocyte cell health (Tyson & Green, 1987). Cultures for each treatment group (i.e., media, vehicle [0.2% DMSO], positive control inducers [multiple concentrations], and the ToxCast chemicals [multiple concentrations]) were observed and cell morphology was assessed relative to vehicle control cultures at each harvest time point (0, 6, 24, or 48 h). […] Images were evaluated at the conclusion of the study to assess changes in cell integrity and account for the effects of chemical exposure on uncharacteristic changes in concentration-dependent gene expression profiles. The results from these determinations of apparent cytotoxicity were annotated (yes/no) alongside the corresponding qNPA data for reference.At the conclusion of each treatment period, hepatocyte cultures (96-well) were washed with 1 volume of HBSS, lysed by addition of 25 ul ArrayPlate lysis buffer (HTG, Tucson, AZ), and 70 ul/well of Denaturation Oil, denatured by incubation at 95C for 10 min, and frozen at approximately -70C until analysis by nuclease protection assay (qNPA) (Roberts et al., 2007). For qNPA analysis, cell lysates were thawed at 50C for approximately 30 min, qNPA probes were added, and samples were incubated at 95C for 10 min to begin the detection process by denaturing the target RNA, dissociating the duplexes and secondary structure hybridization. At the conclusion of the hybridization period, S1 nuclease reagent was added to each sample to digest all nonprotected nucleotides at 50C for 60-90 min. […]
As to `CCOP(=S)(OCC)Oc1nc(Cl)n(C(C)C)n1`, the molecule was classed as inactive. `CO/N=C(/C1=NOCCO1)c1ccccc1Oc1ncnc(Oc2ccccc2Cl)c1F`: the molecule was called inactive.

As to `Nc1c(Cl)c(Cl)nc(C(=O)O)c1Cl`, the molecule was called inactive. As for `Cc1ccc(N=CN(C)C=Nc2ccc(C)cc2C)c(C)c1`, the AC50 is 28.2 µM (active). Consider `COc1cc(OC)nc(NC(=O)NS(=O)(=O)c2ncccc2OCC(F)(F)F)n1`, for which the outcome was inactive. Turning to `CN=C=S`, the result was inactive. Still for that read-out and setting: the entry for `O=C(Nc1ccccc1-c1ccc(Cl)cc1)c1cccnc1Cl` is “inactive”; for `C=C(C)CN(CC)c1c([N+](=O)[O-])cc(C(F)(F)F)cc1[N+](=O)[O-]` it is “inactive”.

Consider `CNC(=O)Oc1cccc2ccccc12`, for which the result was inactive.

As for `O=C1C2CC=CCC2C(=O)N1SC(Cl)(Cl)Cl` (stereo not given), the molecule was called inactive. Still for that read-out and setting: the entry for `CCOc1cc(C(C)(C)C)ccc1C1COC(c2c(F)cccc2F)=N1` (stereo not given) is “inactive”.

`CC1(C)C(C(=O)OC(C#N)c2cccc(Oc3ccccc3)c2)C1(C)C` (stereo not given): the outcome was inactive. With `CCNC(=O)NC(=O)C(C#N)=NOC`, the result was inactive. Turning to `Nc1cnn(-c2ccccc2)c(=O)c1Cl`, the molecule was called inactive. For `CC1(C)CON(Cc2ccccc2Cl)C1=O`, the molecule was called inactive. Take `COc1ccc(-c2ccccc2)cc1NNC(=O)OC(C)C`: the result was inactive.

On to `CCCCC(O)(Cn1cncn1)c1ccc(Cl)cc1Cl` (stereo not given), for which the AC50 is 31.9 µM (active). In the case of `CC(C)NC(=O)N1CC(=O)N(c2cc(Cl)cc(Cl)c2)C1=O`, the call was inactive. Turning to `CC(C)(C)C(=O)C(Oc1ccc(Cl)cc1)n1cncn1` (stereo not given), the outcome was inactive.

For the molecule `COP(=S)(OC)Oc1ccc([N+](=O)[O-])c(C)c1`, the outcome was inactive. Same read-out and setting: the entry for `O=c1n(Cl)c(=O)n(Cl)c(=O)n1Cl` is “inactive”. On to `CCOc1nc(C(Cl)(Cl)Cl)ns1`, for which the result was inactive. Same read-out and setting: the entry for `CC(C)C1(C)N=C(c2ncccc2C(=O)O)NC1=O` (stereo not given) is “inactive”; for `CC(C)N1C(=O)N(c2ccccc2)CSC1=NC(C)(C)C` it is “inactive”; for `COc1cc(Cl)c(OC)cc1Cl` it is “inactive”.

Consider `CCCC(=NOCC)C1=C(O)CC(CC(C)SCC)CC1=O` (stereo not given), for which the molecule was called inactive. Consider `CC(C)N1C(=O)c2ccccc2NS1(=O)=O`, for which the call was inactive. Take `COC(=O)N(C(=O)N1CO[C@@]2(C(=O)OC)Cc3cc(Cl)ccc3C2=N1)c1ccc(OC(F)(F)F)cc1`: the outcome was inactive. With `Clc1cccc(C(Cl)(Cl)Cl)n1`, the result was inactive. For `Cc1c(COC(=O)[C@@H]2[C@H](/C=C(\Cl)C(F)(F)F)C2(C)C)cccc1-c1ccccc1`, the AC50 was 29.9 µM (active). Regarding `O=C(O)c1c(Cl)ccc2cc(Cl)cnc12`, the molecule was called inactive. The same measure, in the same setting: with `CS(=O)(=O)c1cc(C(F)(F)F)ccc1C(=O)c1cnoc1C1CC1` the entry was “inactive”. Regarding `CC1(C)C(C=C(Cl)Cl)C1C(=O)OC(C#N)c1cccc(Oc2ccccc2)c1` (stereo not given), the molecule was classed as inactive.

As to `COC(=O)NS(=O)(=O)c1ccc(N)cc1`, the outcome was inactive. Regarding `C=CCOC(=O)C(C)(C)OC(=O)c1cc(-n2c(=O)cc(C(F)(F)F)n(C)c2=O)ccc1Cl`, the molecule was called inactive. In the case of `Cn1c(-c2ccccc2)cc(-c2ccccc2)[n+]1C`, the result was inactive.

Consider `Cc1cnc(C2=NC(C)(C(C)C)C(=O)N2)c(C(=O)O)c1` (stereo not given), for which the outcome was inactive. `COC(=O)c1c(C(F)F)nc(C(F)(F)F)c(C2=NCCS2)c1CC(C)C`: the outcome was inactive. Still for that read-out and setting: with `COCC(C)N(C(=O)CCl)c1c(C)csc1C` (stereo not given) the entry was “inactive”; with `CS(=O)(=O)c1ccc(C(=O)C2C(=O)CCCC2=O)c([N+](=O)[O-])c1`, “inactive”.

Broadly, the AC50 is the midpoint of the concentration-response curve, whichever way the signal moves.
